These results are taken from PubChem BioAssay (NCI).

This is part of a sample that, as a whole, favours compounds with a hit. Of some 83,000 tested, about 20% had one in any assay.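 How to read the values: 0–100, growth inhibition (40 = 60% inhibited); 0, no net growth; -100 to 0, cell death (-40 = 40% of starting cells died; -100 = all dead).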 Unmarked numbers belong to inactive results. Calls of active or inactive are those of the source.

The assay relates to HT29 colon. The experiment in a line: NCI-60 one-dose screen, 48 h (100 = growth as untreated, 0 = no growth, -100 = all killed). As to conditions: 10 µM unless noted. Here is the method: Growth inhibition of the HT29 human tumor cell line is measured as a screen for anti-cancer activity. Cells are grown in 96 well plates and exposed to the test compound for 48 hours. Compounds are tested at a single concentration, which is 10^-5 M for most compounds. The reported endpoint is percent growth (GI% or GIPRCNT), where numbers from 0 - 100% represent growth inhibition, and numbers from -100% - 0 represent cell death. For example, a value of 40 represents 60% growth inhibition. A value of 0 means no net growth occurred over the course of the experiment. A value of -40 indicates 40% of cells at the beginning of the experiment died by the end of the experiment. A value of -100 means all cells are dead at the end of the experiment.
NCI-60 Human Tumor Cell Lines Screen was performed using the standard one-dose NCI protocol, which is described in more detail at https://dtp.cancer.gov/discovery_development/nci-60/default.htm.
Compounds with GIPRCNT values below 10 were considered active. Activity score was based on GIPRCNT using the following formula: […]
Score is 0 for GIPRCNT values of 100 or above, 50 for GIPRCNT values of 0, and 100 for GIPRCNT values of -100.
In the case of `NC(=O)C1(Nc2ccc(Br)cc2)CCCC1`, the growth is 102%.

Turning to `CN1CCN(c2ccc(-c3cc4c(Nc5ccc(F)c(Cl)c5)ncnn4c3)cn2)CC1`, the growth was 16.1%.

For `CCCCCCNC(=O)Oc1ccc(/C(=C(\C)c2ccc(OC)cc2)c2ccc(OCCN3CCCCC3)cc2)cc1`, the growth was 4.52% (active).

Turning to `COc1ccc(C(=O)n2nc(-c3ccccc3)nc2N)cc1OC`, the growth was 91.9%.

As to `CCOC(=O)C1=C(N)Oc2c(sc3c(CC)cccc23)C1c1ccc(F)cc1` (stereo not given), the growth is 40.4%.

Turning to `C#C[C@]1(O)CC[C@H]2[C@@H]3CC=C4c5sc(Nc6cc(F)ccc6F)nc5CC[C@]4(C)[C@H]3CC[C@@]21C`, the growth is 8.03% (active).

As to `O=C(CCCCCCSc1nc(-c2ccccc2)cc(-c2ccccc2)n1)NO`, the growth was 8.32% (active).

Turning to `O=C(Nc1ccc(OS(=O)(=O)c2ccc(F)cc2)cc1)c1ccc(Cl)cc1`, the growth was 80.1%.

Turning to `COc1cccc(-c2nc(-c3ccc(NS(=O)(=O)c4ccccc4)cc3)[nH]c2-c2ccnc(Br)c2)c1`, the growth was 32.8%.

Regarding `CC(C)c1cc(C(C)C)c(S(=O)(=O)Oc2ccc(NC(=O)c3ccc(Cl)cc3)cc2)c(C(C)C)c1`, the growth is 46.6%.

With `O=C(S)CNC(=O)c1ccccc1`, the growth is 99.5%.

Consider `COc1ccc2nc(NCCCNCCO)c3sc4ccc(F)cc4c(=O)c3c2c1`, for which the growth is -43.7% (active).

For `CCCCNC(=O)Oc1ccc(/C(=C(\C)c2ccc(Cl)cc2)c2ccc(OCCN3CCCCC3)cc2)cc1`, the growth was 10.9%.

For the compound `COc1ccc(/C=C/c2c(C(=O)/C=C/c3ccc(C(F)(F)F)cc3)c(C)nc3ccccc23)cc1`, the growth was 7.38% (active).

Regarding `N#Cc1c(-c2ccc(Cl)cc2)nc2c(c(-c3ccccc3)nn2-c2ccccc2)c1-c1ccc(O)cc1`, the growth is 91.8%.

Regarding `COc1ccc(C2CC(c3ccc(Nc4nc(Nc5ccc(F)cc5)nc(Nc5ccc(Cl)cc5)n4)cc3)=NN2C(C)=O)cc1` (stereo not given), the growth was 108%.

Turning to `CCCCN(C)N=Nc1ccc(C(N)=O)cc1`, the growth was 107%.

With `Cn1cc(-c2ccc3cc(-c4ccc(CC(=O)Nc5cc(C(C)(C)C)nn5C)cc4)cnc3c2)cn1`, the growth was 22.6%.

Consider `COc1cc(C(=O)/C=C/c2ccc(OCCCCCC[P+](c3ccccc3)(c3ccccc3)c3ccccc3)cc2)cc(OC)c1OC`, for which the growth was -14.1% (active).

`CN1C(=O)CNC(=O)[C@H](NC(=O)c2nc3ccccc3cc2O)CSSC[C@H]1C(=O)NCCCc1nc2ccccc2cc1O`: the growth was 17.7%.

With `CCN1C(=O)N(CC)C2Nn3c(s/c(=C4\C(=O)N(CCC(C)C)c5ccccc54)c3=O)=NC21` (stereo not given), the growth is 112%.

Consider `Cc1cc(=O)oc2cc(OC(=O)N3CCN(C)CC3)ccc12`, for which the growth was 114%.

Take `CC(=O)CC(c1cccs1)c1c(-c2ccccc2)[nH]c2ccccc12` (stereo not given): the growth was 98.2%.

As to `Cc1ccc(S(=O)(=O)N/N=C/C2(c3ccccc3)CC2)cc1`, the growth was 109%.

As to `O=C(N/N=C/[C@@H](O)[C@H](O)[C@H](O)CO)c1ccc(NC(=O)c2cccnc2)cc1`, the growth is 105%.

With `c1ccc(-c2nc3sc(-c4ccccc4)cn3n2)cc1`, the growth is 90.3%.

As for `CC(=O)O.CN1[CH-]N(Cc2ccc(C#N)cc2)c2ccccc21.[Ag+]`, the growth is 94.7%.

On to `COc1ccc(C2C(N)=NNC2c2cccc(O)c2)cc1` (stereo not given), for which the growth was 104%.

Turning to `Cc1ccc2sc3c(NCCCN)nc4ccccc4c3c(=O)c2c1`, the growth was -47.4% (active).

Consider `CCOC(=O)c1nc(Nc2ccc(C(C)=O)cc2)sc1C`, for which the growth is 97.5%.

Take `Cc1ccc(C(=O)N/N=C/c2cccc([N+](=O)[O-])c2)cn1`: the growth was 114%.

Regarding `CCc1cccc2c1S/C(=C/c1ccc(Cl)cc1)C2=O`, the growth was 105%.

For `COc1cc(C(=O)c2cc(C)c3[nH]c4ccc(O)cc4c3c2C)cc(OC)c1OC`, the growth is 14.5%.

As for `COc1ccc(-c2nc(NCCO)[nH]c(=O)c2C#N)cc1`, the growth is 94.7%.

Turning to `COc1ccc(-n2c(N)c(-c3nc4ccccc4[nH]3)cc(C#N)c2=O)cc1`, the growth was 90.2%.

For the compound `Brc1c[n+](Cc2ccc3ccccc3c2)cn1Cc1ccc2ccccc2c1`, the growth is 7.66% (active).

With `Nc1nc(Cl)cc(=O)n1Cc1ccccc1`, the growth was 103%.

For `COc1cc(C)c(Cc2cnc(N)nc2N)cc1OC`, the growth is 109%.

As for `COc1ccc2[nH]c(-c3ccccc3)c(/C=C(\C#N)S(=O)(=O)c3ccccc3)c2c1`, the growth was 21%.

On to `c1ccc2cc(C[n+]3ccn(CCCCCCCCCCCCn4cc[n+](Cc5ccc6ccccc6c5)c4)c3)ccc2c1`, for which the growth was -82.7% (active).
